Screening data deposited in PubChem BioAssay by NMMLSC.
Anthrax LF inh2: anthrax lethal factor protease inhibition; P15917; multiplex microsphere protease cleavage assay, LF; inhibition, % at 10 µM; 360,000 compounds, 0.12% hits; AID 588501
Target sequence (P15917 whole entry, looked up): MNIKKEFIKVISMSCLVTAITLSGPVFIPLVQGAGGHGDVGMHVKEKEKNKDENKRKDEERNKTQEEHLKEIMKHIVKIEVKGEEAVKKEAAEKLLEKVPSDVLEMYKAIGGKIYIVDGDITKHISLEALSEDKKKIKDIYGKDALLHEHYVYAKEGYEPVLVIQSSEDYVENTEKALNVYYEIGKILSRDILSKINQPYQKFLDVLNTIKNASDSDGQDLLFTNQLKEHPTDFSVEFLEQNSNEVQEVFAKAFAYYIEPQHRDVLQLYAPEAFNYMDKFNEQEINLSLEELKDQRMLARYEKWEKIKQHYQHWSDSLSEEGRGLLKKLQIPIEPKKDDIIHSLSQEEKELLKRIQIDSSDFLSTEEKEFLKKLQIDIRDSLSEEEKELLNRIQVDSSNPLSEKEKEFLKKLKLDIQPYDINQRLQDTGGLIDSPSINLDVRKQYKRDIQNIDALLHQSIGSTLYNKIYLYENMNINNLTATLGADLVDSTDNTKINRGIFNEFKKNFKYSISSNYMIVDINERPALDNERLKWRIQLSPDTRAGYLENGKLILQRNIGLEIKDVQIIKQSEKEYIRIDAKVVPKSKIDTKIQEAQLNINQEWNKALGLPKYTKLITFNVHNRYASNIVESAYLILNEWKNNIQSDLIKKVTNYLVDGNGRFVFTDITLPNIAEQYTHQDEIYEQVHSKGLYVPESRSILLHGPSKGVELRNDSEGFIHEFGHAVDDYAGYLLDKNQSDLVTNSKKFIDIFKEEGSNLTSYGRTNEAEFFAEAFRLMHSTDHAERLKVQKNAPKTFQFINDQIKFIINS
Bead autofluor: compound fluorescence in toxin protease inhibitor counterscreen; compound autofluorescence counterscreen, microsphere flow cytometry; hits give high values; fluorescence intensity (no concentration beside the values); 360,000 compounds, 3.1% hits; AID 624483; in the data active means fluorescence intensity above about 16000; inconclusive means no clear call, values can overlap the other calls
BoNT-A LC inh2: BoNT A light chain protease inhibition. AID 588499. inhibition, % at 10 µM. 360,000 compounds, 0.17% hits. multiplex microsphere protease substrate cleavage, flow cytometry
BoNT F protease: BoNT F light chain protease inhibition; Multiplex microsphere protease cleavage assay, flow cytometry; inhibition, % at 10 µM; 360,000 compounds, 0.22% hits; AID 588497; in the data active means inhibition above about 35%, passing the limit was not always enough; inconclusive means no clear call, values can overlap the other calls
Numbers stand for hits. An excerpt weighted towards active compounds, which were near 3.5% of everything screened. Unless noted, no stated cut-off is given here; in the data, active means inhibition above about 30%; inconclusive means no clear call, values can overlap the other calls; inactive means below that.

`CCOC(=O)C1C(=O)NC(SCC(N)=O)=C(C#N)C1c1ccccc1OCC` (stereo not drawn) gave Anthrax LF inh2 inactive, Bead autofluor inactive, BoNT-A LC inh2 inactive and BoNT F protease inactive.
`C=COCCn1c(C)c(C(=O)OCC)c2cc(O)ccc21` gave Anthrax LF inh2 inactive, Bead autofluor 21557, BoNT-A LC inh2 inconclusive and BoNT F protease inactive.
Screening CCC(C)n1c(SCC(=O)Nc2ccccc2C(F)(F)F)nc2ccsc2c1=O (stereo not drawn) returned Anthrax LF inh2 inactive, Bead autofluor 21867, BoNT-A LC inh2 inactive and BoNT F protease inactive.
CCC(C)[C@H](NC(=O)NCC1CCCO1)C(=O)OC (stereo partly drawn) was read as Anthrax LF inh2 inactive, Bead autofluor 24826, BoNT-A LC inh2 inactive and BoNT F protease inactive.
`Cc1nc2ncnn2c(C)c1CCC(=O)N1CCCCC1` gave Anthrax LF inh2 inactive, Bead autofluor inactive, BoNT-A LC inh2 inactive and BoNT F protease inactive.
CSc1ccc(NC(=O)NCCCN2CCC(Cc3ccccc3)CC2)cc1 was read as Anthrax LF inh2 inactive, Bead autofluor inactive, BoNT-A LC inh2 inactive and BoNT F protease inactive.
`c1nc2sc3c(c2c2nnnn12)CCCC3` gave Anthrax LF inh2 inactive, Bead autofluor inactive, BoNT-A LC inh2 inactive and BoNT F protease inactive.
For O=C1c2ccccc2C(=O)N1CCc1nc(-c2ccccn2)no1 the results were Anthrax LF inh2 inactive, Bead autofluor 21427, BoNT-A LC inh2 inactive and BoNT F protease inactive.
Screening CCN(CC)CCNC(Cc1ccccc1)c1cccc(OC)c1 (stereo not drawn) returned Anthrax LF inh2 inactive, Bead autofluor inactive, BoNT-A LC inh2 inactive and BoNT F protease inactive.
`Cc1cc(=O)oc(C)c1C(=O)NCCCN1C(C)CCCC1C` (stereo not drawn) gave Anthrax LF inh2 inactive, Bead autofluor 24271, BoNT-A LC inh2 inactive and BoNT F protease inactive.
For COC(=O)COc1ccc(S(=O)(=O)NCCC2=CCCCC2)cc1C the results were Anthrax LF inh2 inactive, Bead autofluor 22566, BoNT-A LC inh2 inactive and BoNT F protease inactive.
For COc1ccc(NC(=O)CN2CCN(Cc3ccc4c(c3)OCO4)CC2)cc1OC the results were Anthrax LF inh2 inactive, Bead autofluor inactive, BoNT-A LC inh2 inactive and BoNT F protease inactive.
COc1ccc(OC)c(NC(=O)COC(=O)CCNc2ccccc2OC)c1 was read as Anthrax LF inh2 inactive, Bead autofluor inactive, BoNT-A LC inh2 inactive and BoNT F protease inactive.
CC(=O)Nc1cncc(-c2cccc(C(=O)N(C)C)c2)n1 was read as Anthrax LF inh2 inactive, Bead autofluor inactive, BoNT-A LC inh2 inactive and BoNT F protease inactive.
`Cc1nc(NC(=O)c2ccc(Br)s2)sc1C(=O)N(C)C` gave Anthrax LF inh2 inactive, Bead autofluor 16535, BoNT-A LC inh2 inconclusive and BoNT F protease inactive.
CCOC(=O)N1CCN(C(=O)CSCC(=O)Nc2nc(-c3ccc4c(c3)OCO4)cs2)CC1 was read as Anthrax LF inh2 inactive, Bead autofluor 19205, BoNT-A LC inh2 inactive and BoNT F protease inactive.
`O=C(Nc1ccc2c(c1)C(=O)N(c1ccccc1)C2=O)C1CCCO1` (stereo not drawn) gave Anthrax LF inh2 inactive, Bead autofluor 21610, BoNT-A LC inh2 inconclusive and BoNT F protease inactive.
CC(C)c1nc(SCC(=O)N2CCCC2)c2ccccc2n1 was read as Anthrax LF inh2 inactive, Bead autofluor 22830, BoNT-A LC inh2 inconclusive and BoNT F protease inactive.
CCOC(=O)c1c(C)c(C(=O)NCCN2CCOCC2)c(C)n1CC was read as Anthrax LF inh2 inactive, Bead autofluor 17127, BoNT-A LC inh2 inactive and BoNT F protease inactive.
`CCc1cc(-c2nnn(CCC3COCCO3)c2CC)cc(CC)c1-c1cn(Cc2ccc3ccccc3c2)nn1` (stereo not drawn) gave Anthrax LF inh2 inactive, Bead autofluor inactive, BoNT-A LC inh2 inactive and BoNT F protease inactive.
Cc1ccc(C(C)C)c(OCCCN2C(=O)NC(C)(C)C2=O)c1 was read as Anthrax LF inh2 inactive, Bead autofluor inactive, BoNT-A LC inh2 inactive and BoNT F protease inactive.
For CCc1nnc(NC(=O)c2ccc(NC(=O)C(C)C)cc2)s1 the results were Anthrax LF inh2 inactive, Bead autofluor inactive, BoNT-A LC inh2 inactive and BoNT F protease inactive.
`OC(CN1CCCCC1)c1ccc2c3c(cccc13)CC2` (stereo not drawn) gave Anthrax LF inh2 inactive, Bead autofluor inactive, BoNT-A LC inh2 inactive and BoNT F protease inactive.
Cc1nnc(SCC(=O)NCc2ccccc2)[nH]c1=O was read as Anthrax LF inh2 inactive, Bead autofluor 17403, BoNT-A LC inh2 inactive and BoNT F protease inactive.
Screening O=C(Cn1nc(C(=O)O)c2ccccc2c1=O)Nc1cc(S(=O)(=O)N2CCCCC2)ccc1Cl returned Anthrax LF inh2 inactive, Bead autofluor inactive, BoNT-A LC inh2 inactive and BoNT F protease inactive.
Cc1c(Cl)cccc1NC(=O)CSc1nnc(CCNC(=O)OC(C)(C)C)o1 was read as Anthrax LF inh2 inactive, Bead autofluor 22523, BoNT-A LC inh2 inactive and BoNT F protease inactive.
`O=C(c1cccc(Br)c1)c1cn(-c2ccccc2)nc1C(=O)c1ccccc1` gave Anthrax LF inh2 inactive, Bead autofluor 24853, BoNT-A LC inh2 inconclusive and BoNT F protease inactive.
`O=C(COC(=O)/C=C/c1ccc(OC(F)F)cc1)Nc1cccc(S(=O)(=O)N2CCOCC2)c1` gave Anthrax LF inh2 inactive, Bead autofluor inactive, BoNT-A LC inh2 inactive and BoNT F protease inactive.
`Cc1ccc(C2CC(=O)Nc3cc4c(cc32)OCO4)o1` (stereo not drawn) gave Anthrax LF inh2 inactive, Bead autofluor 23026, BoNT-A LC inh2 inactive and BoNT F protease inactive.
`CCC(=O)N1CN(S(=O)(=O)c2ccc(C)cc2)CC1C` (stereo not drawn) gave Anthrax LF inh2 inactive, Bead autofluor 21656, BoNT-A LC inh2 inactive and BoNT F protease inactive.
For O=C(Nc1nc2cc3c(cc2s1)OCCO3)c1ccc([N+](=O)[O-])o1 the results were Anthrax LF inh2 inactive, Bead autofluor inactive, BoNT-A LC inh2 inactive and BoNT F protease inactive.
Screening CCOc1ccccc1C(=O)Nn1c(C2CCC2)nc2ccccc2c1=O returned Anthrax LF inh2 inactive, Bead autofluor inactive, BoNT-A LC inh2 inactive and BoNT F protease inactive.
`O=C(c1cnc2ccc(Cl)cc2c1Cl)N1CCOCC1` gave Anthrax LF inh2 inactive, Bead autofluor inactive, BoNT-A LC inh2 inactive and BoNT F protease inactive.
For COC(=O)c1sc2ccccc2c1C(=O)OC the results were Anthrax LF inh2 inactive, Bead autofluor 22728, BoNT-A LC inh2 inconclusive and BoNT F protease inactive.
`FC(F)(F)c1cnc(N2CCSCC2)c(Cl)c1` gave Anthrax LF inh2 inactive, Bead autofluor inactive, BoNT-A LC inh2 inactive and BoNT F protease inactive.
`O=C(CSCc1cnn(-c2ccccc2)c1-n1cccc1)NCc1ccccn1` gave Anthrax LF inh2 inactive, Bead autofluor inactive, BoNT-A LC inh2 inactive and BoNT F protease inactive.
For CCn1c(CNC(=O)c2ccco2)nnc1SCC(=O)Nc1cc(C)c(C)cc1Br the results were Anthrax LF inh2 inactive, Bead autofluor 22252, BoNT-A LC inh2 inconclusive and BoNT F protease inactive.
Screening NC(=O)C1(N2CCCCC2)CCN(C(=S)NCCc2ccccc2)CC1 returned Anthrax LF inh2 inactive, Bead autofluor inactive, BoNT-A LC inh2 inactive and BoNT F protease inactive.
`c1ccc(Cn2c(CNc3nc4ccccc4n3CCN3CCOCC3)nc3ccccc32)cc1` gave Anthrax LF inh2 inactive, Bead autofluor 23712, BoNT-A LC inh2 inconclusive and BoNT F protease inactive.
